According to PubChem BioAssay AID1159580 (chemical genetic matrix, 2015):
Several values for one entry are separate records, joined by “and”; a condition that tells them apart may be missing. Identical values can stand only once. About 2,000 (36%) of roughly 5,500 compounds were called active. Another 18% or so got no clear call; they are omitted. Cut-off read from the data, not from the text of the source: active = normalized growth mostly below about 0.91 (no sharp cut-off); inconclusive = no clear call, values can overlap the other calls; inactive = mostly above about 0.92. This is one part of the list.

Assay: chemical genetic growth profiling, strain panel (AID 1159580);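 note: tested at 20 µM; growth read once vehicle control cultures reached saturation at 30 °C; 1 = growth at the plate median or of vehicle wells; lower values mean less growth of the strain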
Details: S. cerevisiae deletion strains, growth OD

Measured: normalized growth

CC(C)(O)CC[C@@H](O)[C@](C)(O)C1CC[C@@]2(O)C3=CC(=O)C4C[C@@H](O)[C@@H](O)C[C@]4(C)C3CC[C@]12C (stereo not given in full)
inactive: locus YAL013W, strain DEP1, hits give low values 1.04 | locus YAL021C, strain ccr4, hits give low values 0.991 | locus YAL026C, strain drs2, hits give low values 1 | locus YAL030W, strain snc1, hits give low values 0.999 | locus YBL061C, strain skt5, hits give low values 1 | locus YBR009C, strain hhf1, hits give low values 1.01 | locus YBR021W, strain FUR4, hits give low values 0.984 | locus YBR023C, strain chs3, hits give low values 0.996 | locus YBR171W, strain sec66, hits give low values 0.99 | locus YBR229C, strain ROT2, hits give low values 1 | locus YBR231C, strain swc5, hits give low values 0.993 | locus YBR279W, strain paf1, hits give low values 1.01 | locus YCL011C, strain gbp2, hits give low values 1.01 | locus YCL016C, strain dcc1, hits give low values 0.995 | locus YCL029C, strain bik1, hits give low values 1 | locus YCL061C, strain MRC1, hits give low values 1 | locus YCL069W, strain vba3, hits give low values 1.03 | locus YCR088W, strain abp1, hits give low values 0.999 | locus YDL005C, strain med2, hits give low values 0.994 | locus YDL035C, strain GPR1, hits give low values 1.03 | locus YDL040C, strain nat1, hits give low values 0.98 | locus YDL074C, strain BRE1, hits give low values 1.03 | locus YDL101C, strain DUN1, hits give low values 1.02 | locus YDL185W, strain tfp1, hits give low values 0.999 | locus YDL192W, strain arf1, hits give low values 1 | locus YDR001C, strain nth1, hits give low values 1 | locus YDR069C, strain doa4, hits give low values 1.01 | locus YDR101C, strain arx1, hits give low values 0.984 | locus YDR137W, strain rgp1, hits give low values 0.976 | locus YDR150W, strain NUM1, hits give low values 1.01 | locus YDR159W, strain sac3, hits give low values 0.99 | locus YDR162C, strain NBP2, hits give low values 1.03 | locus YDR195W, strain ref2 0.972 | locus YDR297W, strain sur2, hits give low values 1.01 | locus YDR318W, strain mcm21, hits give low values 1 | locus YDR334W, strain swr1, hits give low values 1 | locus YDR335W, strain msn5, hits give low values 1 | locus YDR388W, hits give low values 0.993 | locus YDR392W, strain spt3, hits give low values 0.976 | locus YDR502C, strain sam2, hits give low values 1 | locus YEL003W, strain gim4, hits give low values 1.01 | locus YEL037C, strain rad23, hits give low values 0.992 | locus YEL061C, strain CIN8 (second series), hits give low values 1 | locus YEL061C, strain CIN8, hits give low values 1 | locus YER015W, strain faa2, hits give low values 1 | locus YER016W, strain bim1, hits give low values 0.996 | locus YER110C, hits give low values 0.994 | locus YER111C, strain swi4, hits give low values 1.01 | locus YER155C, strain BEM2 (second series), hits give low values 0.996 | locus YER155C, strain BEM2, hits give low values 1 | locus YER167W, strain BCK2, hits give low values 1.02 | locus YFR010W, strain ubp6, hits give low values 1 | locus YGL078C, strain dbp3, hits give low values 1 | locus YGL086W, strain mad1, hits give low values 1 | locus YGL167C, strain pmr1, hits give low values 1 | locus YGL173C, strain kem1, hits give low values 1 | locus YGL227W, strain vid30, hits give low values 0.999 | locus YGL240W, strain doc1, hits give low values 0.98 | locus YGL248W, strain PDE1, hits give low values 1.01 | locus YGL253W, strain hxk2, hits give low values 1.01 | locus YGR078C, strain PAC10, hits give low values 1.03 | locus YGR135W, strain pre9, hits give low values 0.997 | locus YGR229C, strain SMI1, hits give low values 1.04 | locus YGR252W, strain gcn5, hits give low values 0.995 | locus YHR013C, strain ard1, hits give low values 0.995 | locus YHR027C, strain rpn1, hits give low values 0.997 | locus YHR030C, strain SLT2, hits give low values 1.01 and 1 | locus YHR079C, strain IRE1 (second series), hits give low values 1.02 | locus YHR079C, strain IRE1, hits give low values 0.988 | locus YHR094C, strain hxt1, hits give low values 0.995 | locus YHR129C, strain ARP1, hits give low values 1.01 | locus YHR142W, strain chs7, hits give low values 1.01 | locus YHR200W, strain rpn10, hits give low values 1.01 | locus YIL066C, strain RNR3, hits give low values 1.04 | locus YIL073C, strain SPO22, hits give low values 1.02 | locus YIL125W, strain kgd1, hits give low values 1 | locus YIR030C, strain dcg1, hits give low values 1 | locus YJL092W, strain hpr5, hits give low values 0.998 | locus YJL095W, strain BCK1 (second series), hits give low values 1 | locus YJL095W, strain BCK1, hits give low values 1.03 and 1.04 | locus YJL115W, strain asf1, hits give low values 1 | locus YJL129C, strain trk1, hits give low values 1.01 | locus YJL134W, strain LCB3, hits give low values 1.01 | locus YJL154C, strain vps35, hits give low values 0.994 | locus YJL164C, strain tpk1, hits give low values 1.01 | locus YJL166W, strain qcr8, hits give low values 1 | locus YJL168C, strain set2, hits give low values 1 | locus YJL187C, strain SWE1 (second series), hits give low values 1.02 | locus YJL187C, strain SWE1, hits give low values 1.02 | locus YJR043C, strain POL32, hits give low values 1.02 | locus YJR066W, strain TOR1, hits give low values 0.93 | locus YKL009W, strain mrt4, hits give low values 0.995 | locus YKL068W, hits give low values 0.993 | locus YKL085W, strain MDH1 (second series), hits give low values 1.01 | locus YKL085W, strain MDH1, hits give low values 1.01 | locus YKL160W, strain elf1, hits give low values 1 | locus YKR001C, strain vps1, hits give low values 0.985 | locus YKR026C, strain gcn3, hits give low values 0.989 | locus YKR091W, strain srl3, hits give low values 0.997 | locus YLL001W, strain dnm1, hits give low values 1 | locus YLL026W, hits give low values 0.994 | locus YLL041C, strain sdh2, hits give low values 0.994 | locus YLR027C, strain aat2, hits give low values 1.01 | locus YLR039C, strain RIC1, hits give low values 1.01 | locus YLR058C, strain SHM2, hits give low values 1.01 | locus YLR102C, strain apc9, hits give low values 0.992 | locus YLR113W, strain HOG1, hits give low values 1.02 | locus YLR221C, strain rsa3, hits give low values 0.996 | locus YLR258W, strain gsy2, hits give low values 0.998 | locus YLR262C, strain YPT6, hits give low values 1.05 | locus YLR268W, strain sec22, hits give low values 1 | locus YLR320W, strain mms22, hits give low values 0.996 | locus YLR330W, strain CHS5, hits give low values 1.01 | locus YLR342W, strain FKS1 (second series), hits give low values 1.02 | locus YLR342W, strain FKS1, hits give low values 1.03 | locus YLR357W, strain rsc2, hits give low values 0.999 | locus YLR370C, strain arc18, hits give low values 0.991 | locus YLR371W, strain rom2, hits give low values 0.99 | locus YLR384C, strain iki3, hits give low values 0.985 | locus YLR418C, strain cdc73, hits give low values 0.99 | locus YML016C, strain PPZ1, hits give low values 1.01 | locus YML032C, strain rad52, hits give low values 0.998 | locus YML120C, strain ndi1, hits give low values 0.996 | locus YML124C, strain tub3, hits give low values 0.996 | locus YMR058W, strain fet3, hits give low values 1 | locus YMR078C, strain ctf18, hits give low values 1.01 | locus YMR125W, strain sto1, hits give low values 0.983 | locus YMR129W, hits give low values 0.998 | locus YMR205C, strain PFK2, hits give low values 1.04 | locus YMR223W, strain ubp8, hits give low values 0.998 | locus YMR231W, strain pep5, hits give low values 0.969 | locus YMR307W, strain GAS1, hits give low values 1.1 | locus YNL067W, strain RPL9B, hits give low values 1.02 | locus YNL071W, strain lat1, hits give low values 1 | locus YNL153C, strain GIM3, hits give low values 1.03 | locus YNL183C, strain NPR1, hits give low values 0.973 | locus YNL209W, strain ssb2, hits give low values 1.02 | locus YNL233W, strain BNI4, hits give low values 1.03 | locus YNL248C, strain rpa49, hits give low values 0.996 | locus YNL250W, strain rad50, hits give low values 1.01 | locus YNL271C, strain bni1, hits give low values 1 | locus YNL298W, strain CLA4, hits give low values 0.988 | locus YNL307C, strain MCK1, hits give low values 0.992 | locus YNL322C, strain KRE1 (second series), hits give low values 0.983 | locus YNR049C, strain mso1, hits give low values 0.991 | locus YNR052C, strain pop2, hits give low values 0.993 | locus YOL012C, strain htz1 0.787 | locus YOL147C, strain pex11, hits give low values 0.99 | locus YOR001W, strain rrp6, hits give low values 1.01 | locus YOR061W, strain CKA2, hits give low values 1.01 | locus YOR069W, strain VPS5, hits give low values 1 | locus YOR070C, strain gyp1, hits give low values 1 | locus YOR080W, strain dia2, hits give low values 0.996 | locus YOR083W, strain WHI5, hits give low values 1.01 | locus YOR106W, strain vam3, hits give low values 1.01 | locus YOR136W, strain idh2, hits give low values 1 | locus YOR144C, strain elg1, hits give low values 0.996 | locus YOR184W, strain ser1, hits give low values 1 | locus YOR231W, strain MKK1, hits give low values 0.978 | locus YOR265W, strain rbl2, hits give low values 1 | locus YOR270C, strain vph1, hits give low values 1.06 | locus YOR290C, strain snf2, hits give low values 0.995 | locus YOR316C, strain cot1, hits give low values 0.989 | locus YPL051W, strain arl3, hits give low values 1.01 | locus YPL055C, strain LGE1, hits give low values 1.04 | locus YPL078C, strain atp4, hits give low values 1.01 | locus YPL106C, strain sse1, hits give low values 1.01 | locus YPL240C, strain hsp82, hits give low values 0.995 | locus YPL256C, strain CLN2, hits give low values 0.996 | locus YPR119W, strain clb2, hits give low values 1 | locus YPR141C, strain kar3, hits give low values 0.998 | locus YPR163C, strain tif3, hits give low values 1 | locus YPR167C, strain met16, hits give low values 0.999 | strain wtn01, hits give low values 0.99
active: locus YLR262C, strain YPT6 (second series), hits give low values 1.16 [resistant]
